Compound activity from PubChem BioAssay.
Pf Dd2 inh = inhibitors of Plasmodium falciparum Dd2 growth; P. falciparum Dd2 growth, SYBR Green, 72 h; hit rate 4.3% among 120,000; Potency, µM (doses to about 28.9 µM), for the others: top-dose activity, negative = inhibition, most hits filed as inhibitors; active = well fitted inhibition curve with a large enough effect;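 also: plate controls were DMSO vehicle for no effect and reference drug for full effect; nearly all actives have a fitted effect of over 65% in size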
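Infected erythrocytes (Dd2, 0.3% parasitemia, 2.5% hematocrit final) are added to compound in RPMI-1640/Albumax II medium, grown 72 h at 37C in low oxygen, then lysed with saponin/Triton-X containing SYBR Green and read by fluorescence.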
* hit, by the source's call; i = inactive; [ ] = dose if it differs, or a comment. Many of the other results were omitted from the sample, so hits are more common in it than they were. Potency is read from the fitted curve at half-maximal effect.

SMILES	Pf Dd2 inh
CC(Cc1ccncc1)Nc1nccc(-c2cnn(-c3ccccc3F)c2)n1 (stereo not given)	5µM*
CCOc1ccc(CN2CCc3nc(Nc4ccc(OC)cc4OC)ncc3C2)cc1	i
CCN(CC)C(=O)c1sc2c(c1C)c(=O)n(-c1ccccc1)c(=O)n2Cc1cc(=O)n2ccccc2n1	16%
Cc1cc(C)c2c(C)c(C(=O)N3CCC(c4nc5ccccc5s4)CC3)oc2c1	8.9µM*
CN1CC(=O)N(c2ccccc2)Cc2c(NCCOc3ccccc3)ncnc21	i
O=C(Nc1ccc(F)c(F)c1)C1CCCN(S(=O)(=O)c2cccc3nonc23)C1 (stereo not given)	31%
CNC(=O)[C@@H]1CN(C(=O)Cn2c(=O)oc3ccccc32)C[C@H]1COC	-3%
CC(=O)c1ccc(NC(=O)N2C[C@@H]3C[C@H](C2)c2ccc(NC(=O)c4cccs4)c(=O)n2C3)cc1	-2%
CCn1nccc1C(=O)N1CC(c2nc(CCOCC3CC3)no2)C1	0%
Cc1ccc(-c2cn3c(n2)CO[C@@H](CNCc2ccc(Cl)cc2)C3)cc1	i
CN(C)CCNC(=O)c1ccc(-c2nn(C)c(=O)c3ccccc23)cc1	-27%
COc1ccccc1CC(=O)N1CCCN(CCc2ccccc2)c2ccccc21	7.9µM*
Cc1cccc(-n2nc(C)c(CCC(=O)N3CCSCC3)c2Oc2ccccc2C)c1	8.9µM*
Cn1nc2n(c1=O)CCN(C(=O)c1cscn1)CC2	9%
c1ccc(CN2C[C@H]3CCNC[C@H]32)cc1	i
Cc1cccc(C(=O)N2CCCCCCNC(=O)[C@@H]3CCC[C@@H]32)c1	7%
COC(=O)c1c(NC(=O)c2ccc(S(=O)(=O)N3CCCCC3)cc2)sc2c1CCN(C)C2	10µM*
c1ccc(Nc2cc3c(cn2)NCCN(Cc2ccccn2)C3)cc1	-10%[44.1 µM]
CC(=O)NC1CCN(C(=O)c2coc(COc3ccc4c(c3)OCO4)n2)C1 (stereo not given)	4%
O=C(O)Cn1ccc2cc(OCc3cccc(-c4ccc(F)cc4F)c3)cnc21	-12%[44.1 µM]
O=C1COc2ccc(Nc3ccccc3F)nc2CN1Cc1ccc(F)cc1	-9%[44.1 µM]
CCOc1ccccc1C(=O)N1CCC(Cc2nc(-c3ccc(OC)cc3)no2)CC1	-21%
COc1ccc(C(=O)Nc2ccc([C@H]3OCC(=O)N(Cc4ccncc4)[C@@H]3CO)cc2)cc1OC	3%
COc1ccc([C@H]2CN(C(=O)c3nc(N)nc4c3CCCC4)C[C@@H]2N)cc1	-7%
Cc1ccc(-c2cc3c(=O)n(CCNC(=O)c4ccc(F)cc4)ccn3n2)c(C)c1	2.8µM*
SMILES	Pf Dd2 inh
CCN1C(=O)CCC2(C(=O)N3CCN(Cc4ccc5c(c4)OCO5)CC3)CCCC=C12 (stereo not given)	i
COc1ccc(-c2noc(CC3CCN(C(=O)c4ccc(OC)nc4OC)CC3)n2)cc1	-16%
CC(=O)c1ccc(NC(=O)Cn2c(-n3nc(C)cc3C)nc(C)cc2=O)cc1	i
Cc1nc(N2CCC(NC(=O)Cc3ccc(Cl)cc3)CC2)cc(C(F)(F)F)n1	i
CN1CCCCC12Cc1ccccc1CN(C(=O)c1ccccc1)C2 (stereo not given)	8.9µM*
CCc1ccc(NC(=O)CC2C(=O)N(c3ccc(Cl)cc3)C(=O)N2C2CCCC2)cc1 (stereo not given)	10µM*
CCOc1ccc(NC(=O)c2c(NC(=O)c3cccc(C)c3)sc3c2CCC3)cc1	13%
O=S(=O)(c1ccc(-c2csc(=Nc3ccc(OC(F)(F)Cl)cc3)n2CCCO)cc1)N1CCCC1	11µM*
COc1cccc(N2C(=O)NC(=NC3CCCCC3)C23CCCN(C(=O)c2ccccc2F)C3)c1 (stereo not given)	49%
COc1cccc(C(=O)N2CCN(c3cc(C(F)(F)F)ncn3)CC2)c1	-5%
Cc1ccc(-c2ccc3nnc(CNC(=O)c4ccn[nH]4)n3n2)cc1	-11%
O=C1Nc2ccc(-c3cccc(C(F)(F)F)c3)cc2C(=O)N2CCN(C(=O)c3ccco3)C[C@@H]12	i
O=C(CSc1cn(CC(=O)N2CCCCC2)c2ccccc12)Nc1ccccc1	18%
CCN(CC)Cc1ccc2c(c1)CN(C(=O)c1cccc(F)c1)CCO2	6.3µM*
CC(C)N1C(=O)[C@@H]2[C@@H](CCN2C(=O)CSCC(=O)O)N(Cc2cccc(F)c2)C1=O	-5%[44.1 µM]
CNC(=O)c1c(NC(=O)c2ccc(S(=O)(=O)N3CCC(C)CC3)cc2)sc2c1CCC2	0%
COc1ccc(CN(Cc2ccco2)c2cnc(S(C)(=O)=O)nc2C(=O)Nc2ccc(C)cc2C)cc1	-1%
Cc1cnc(C(=O)N[C@@H]2CCC[C@@H]2C(=O)N2CCN(c3cccc(Cl)c3)CC2)cn1	i
Fc1ccc(OC2CNC2)c(F)c1	15%[44.1 µM]
CC(C)(C)C(=O)N1CCC(c2nnc(Cn3cncn3)n2C2CC2)CC1	1%
O=C(c1ccccc1)c1ccc2nc(N3CCN(c4ccc(F)cc4)CC3)c3nncn3c2c1	11µM*
O=c1cc(C2CC(NC3CCC4(CCNCC4)CC3)C2)nc(C2CC2)[nH]1 (stereo not given)	2%
CSCC(=O)N1C[C@@H](NC(=O)NC2CCCCC2)C[C@H]1C(=O)N(C)CC(N)=O	21%[44.1 µM]
COc1ccc(CCC(=O)N2CCCN(c3cc(-c4ccc(Br)cc4)[nH]n3)CC2)cc1	-8%
O=C1NC2(CCN(C(=O)c3ccc(F)cc3)CC2)COc2ccccc21	-12%
SMILES	Pf Dd2 inh
CCCCOc1ccc(C(=O)N2CCC[C@H]2c2nc(-c3ccc(OC)cc3)no2)cc1	11µM*
O=C(NC1CCCCC1)N1CC(c2nc(CCOCC3CC3)no2)C1	-5%
COc1ccc(-c2noc(-c3cccn3CC(=O)N3CCc4ccccc43)n2)cc1F	25%
COC(=O)[C@@H]1Cc2nc[nH]c2CN1Cc1cc2ccccc2o1	-20%[44.1 µM]
COc1ccc(CNC(=O)c2cc(-c3ccc(OC)cc3)nc3n[nH]c(-c4cccc([N+](=O)[O-])c4)c23)cc1	-9%
CCN(CC)Cc1cnc2c(C(=O)NCCc3c[nH]c4ccccc34)cnn2c1	8.9µM*
Cc1nc(C2(C)CCN(C(=O)Cc3c(C)noc3C)CC2)no1	35%
Cc1cn2nc(C(=O)Nc3ccc(C(F)(F)F)cc3)cc2c(N2CCSCC2)n1	-16%
CN1CCC2(CCC1=O)CN(Cc1nc(C(N)=O)no1)CCN2C (stereo not given)	-13%
O=C(c1c(F)cccc1F)N1CCC(n2cc(-c3nc(-c4ccccc4)no3)nn2)CC1	4%
CN(C)c1ccc(C(=O)N2CCCC(COc3ccccc3C(=O)N3CCCC3)C2)cc1 (stereo not given)	6.3µM*
O=C(CCn1nnnc1CN1CCOCC1)N1CCN(c2nc3ccccc3s2)CC1	-2%
CCOC(=O)Cn1c(=O)n(CC2CCCO2)c2nc(-c3ccccc3Cl)nc(C(N)=O)c21 (stereo not given)	6%
CCC(Sc1nc2cc3c(cc2c(=O)n1CCCC(=O)NCc1ccc(OC)cc1)OCO3)C(=O)NCCCOC (stereo not given)	i
CC(C)Oc1ccc(CNC(=O)CCCN2C(=O)CCn3nc(-c4cccn4C)cc32)cc1	4%
c1cc(N2CCCCC2)ccc1-c1n[nH]c(C2CCOC2)n1 (stereo not given)	-24%
O=C(NCc1ccc(Cl)cc1)c1cc(S(=O)(=O)N2CCCCC2)c[nH]1	11µM*
CC(C)C(=O)N1CCC(NCCOc2ccccc2Cl)CC1	-3%
